Exocytosis inh: LAMP-1 surface exposure blockers, TALL-104 cells – cell-based, flow cytometry, MLPCN library, primary screen | TALL-104 LAMP-1 surface exposure; cells stimulated with thapsigargin and PMA | inhibition, % at 10 µM | hit rate 0.66% among 360,000 | AID 651702, 2012;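 active = inhibition above about 55%, limit read from the data; inconclusive = no clear call, values can overlap the other calls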
JMJD2C inh: inhibitors of GASC-1 histone demethylase, primary screen, biochemical, fluorescence, DELFIA europium; GST-JMJD2C(1-420) H3K9me3 demethylation; hit rate 0.069% among 330,000; inhibition, % at 2.35 µM; Lysine-specific demethylase 4C (Homo sapiens), Q9H3R0;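 active = more than half of a compound's replicate wells show inhibition beyond 50%, single wells judged on their own value; inconclusive = some, but no more than half, of replicates pass 50% inhibition; inactive = no replicate passes 50% inhibition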;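 also: signal counts dimethyl H3K9 product captured on neutravidin plate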
Target sequence (Q9H3R0 1-420 limits assumed): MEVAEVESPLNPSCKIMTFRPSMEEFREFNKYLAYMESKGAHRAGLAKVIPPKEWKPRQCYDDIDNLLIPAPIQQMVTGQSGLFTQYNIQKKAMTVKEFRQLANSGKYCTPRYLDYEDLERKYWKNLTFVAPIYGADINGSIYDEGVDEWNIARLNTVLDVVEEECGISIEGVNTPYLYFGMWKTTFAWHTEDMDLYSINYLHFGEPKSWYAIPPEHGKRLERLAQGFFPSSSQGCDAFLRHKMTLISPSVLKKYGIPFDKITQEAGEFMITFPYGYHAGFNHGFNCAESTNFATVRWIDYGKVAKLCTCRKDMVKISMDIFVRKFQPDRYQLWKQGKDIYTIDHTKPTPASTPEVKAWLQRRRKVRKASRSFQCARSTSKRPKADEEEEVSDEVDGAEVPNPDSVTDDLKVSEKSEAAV
ALR inh: inhibitors of human ALR sulfhydryl oxidase, primary screen, biochemical, H2O2 detection, HRP-luminol luminescence, single point. inhibition, % (test concentration not listed). purified ALR, DTT oxidation. FAD-linked sulfhydryl oxidase ALR (Homo sapiens), P55789. hit rate 3.8% among 290,000. AID 485317, 2010;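 active = mean replicate inhibition above about 79%, with every replicate also reaching it, limit read from the data; inconclusive = only one of the two criteria met; inactive = mean below limit and not every replicate reaching it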
Target sequence (P55789 whole entry, looked up): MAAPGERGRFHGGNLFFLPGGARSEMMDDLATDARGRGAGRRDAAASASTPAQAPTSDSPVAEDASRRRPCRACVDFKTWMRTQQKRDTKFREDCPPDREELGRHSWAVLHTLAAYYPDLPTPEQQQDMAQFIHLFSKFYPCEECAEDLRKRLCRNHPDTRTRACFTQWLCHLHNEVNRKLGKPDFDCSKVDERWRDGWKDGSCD
SMARCA2 act: SMARCA2 (BRM) function activators, primary screen, cell-based, luminescence, high throughput | MG213 cells, MMTV-luciferase reporter, dexamethasone, overnight | activation, % at 9.1 µM | hit rate 1% among 370,000 | AID 652017, 2013; in the data active = activation above about 7.8%
M18AAP inhibitor: PfM18AAP inhibitors, malaria aminopeptidase, primary screen, biochemical, QFRET, recombinant enzyme; M18 aspartyl aminopeptidase (Plasmodium falciparum 3D7); H-Glu-NHMec fluorogenic cleavage; inhibition, % at 7.35 µM; hit rate 1.2% among 290,000;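 active = inhibition above the campaign mean inhibition over all tested compounds plus 3 SD, cut at about 28% in these data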
MIN6 prolif: inducers of MIN6 beta-cell proliferation, primary screen, ATP luminescence, uHTS; proliferation, % at 10 µM; hit rate 0.29% among 330,000; MIN6 cells proliferation, ATPlite luminescence, 48 h; cells starved in 0.2% serum; 100% = growth in 10% serum;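 active = compounds whose signal lies at least 3.5 SD above the mean of all wells on their plate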
Exocytosis CP01: inhibitors of lytic granule exocytosis, confirmation, TALL-104 cells, flow cytometry, Cherry Pick01; inhibition, % at 10 µM; AID 651954, 2012; LAMP-1 externalization; stimulated with PMA plus thapsigargin; hit rate 11% among 1,500; shares compounds with Exocytosis inh; in the data active = inhibition above about 60%
Large screens that a line does not name were inactive (follow-up assays come after a bar, where shown). Rows were chosen to be rich in hits. Some 5.4% of all compounds tested hit in one or more screens of this group.

CCN(CC)S(=O)(=O)c1cc(NC(=O)CNc2cccc(S(=O)(=O)N3CCOCC3)c2)ccc1C	Exocytosis inh 57 (no result: M18AAP inhibitor) | Exocytosis CP01 inactive
COc1cc(CNC(C)c2ccccc2)cc(Br)c1OCc1ccc(F)cc1 (stereo unspecified)	Exocytosis inh 65 | Exocytosis CP01 inactive
O=C(NC(=S)Nn1cnnc1)c1ccccc1	none (no result: M18AAP inhibitor)
O=C(NCCc1c[nH]c2ccccc12)OCc1cn(Cc2ccc(C(F)(F)F)cc2)nn1	none (no result: Exocytosis inh, JMJD2C inh, ALR inh, M18AAP inhibitor, MIN6 prolif)
CCOC(=O)C1=C(Nc2ccc(Br)cc2)C(=O)N(CC)C1	none (no result: Exocytosis inh, JMJD2C inh, ALR inh, M18AAP inhibitor, MIN6 prolif)
CC(=O)Nc1nc(SCc2ccc(Cl)cc2Cl)n[nH]1	none
CCCCc1c(-c2ccccc2OC)ncn1Cc1ccc(F)c(F)c1	none (no result: Exocytosis inh, JMJD2C inh, ALR inh, M18AAP inhibitor, MIN6 prolif)
CCOC(=O)c1c(CSc2ccccc2)n(C)c2ccc(O)c(CN3CCN(C)CC3)c12	Exocytosis inh 59 | Exocytosis CP01 inactive
Cc1ccc(-c2csc(NC(=O)Cc3ccc(F)cc3)n2)o1	Exocytosis inh 75 | Exocytosis CP01 inactive
O=C1CCC2CCCCC2(O)O1 (stereo unspecified)	Exocytosis inh 64 | Exocytosis CP01 inactive
COc1ccccc1N(CC(=O)Nc1ccc2c(c1)OCCO2)S(=O)(=O)c1ccc(C)cc1	Exocytosis inh 73 (no result: ALR inh) | Exocytosis CP01 inactive
COc1ccc(C2CC(=O)C(c3ccccc3)=CN2Cc2ccccc2)cc1 (stereo unspecified)	none (no result: Exocytosis inh, JMJD2C inh, ALR inh, M18AAP inhibitor, MIN6 prolif)
CC1=C(C(=O)N(C(C)C)C(C)C)CC(CC(=O)NCC2CCCCC2)C(=O)N1Cc1ccc(C(C)(C)C)cc1 (stereo unspecified)	Exocytosis inh 64 (no result: JMJD2C inh, ALR inh, M18AAP inhibitor, MIN6 prolif) | Exocytosis CP01 inactive
NCCc1c(-c2ccccc2)n(-c2ccccc2)c2ccccc12	Exocytosis inh 91 (no result: ALR inh) | Exocytosis CP01 70
CC(=O)c1ccc(N2CCN(S(=O)(=O)c3ccc4c(c3)NC(=O)CC(=O)N4)CC2)cc1	none
Cc1ccc(/C=N/NC(=O)c2nnn(-c3nonc3N)c2CSc2ccccc2)cc1	none (no result: ALR inh)
c1ccc(CNc2nc(N3CCN(Cc4ccccc4)CC3)nc3ccccc23)cc1	Exocytosis inh 101 | Exocytosis CP01 inactive
Cc1c([C@@H]2C[C@H]3CN(Cc4cccc(Cl)c4)C(=O)[C@]34CCCN24)cnn1C	Exocytosis inh 78 | Exocytosis CP01 inactive
Oc1ccccc1Nc1nc(NCc2ccccc2)c2ccccc2n1	Exocytosis inh 68, ALR inh inconclusive | Exocytosis CP01 66
CSc1ccc(CN2CCCC(N3CCN(c4ccccc4)CC3)C2)cc1 (stereo unspecified)	Exocytosis inh 67 (no result: ALR inh) | Exocytosis CP01 inactive
COc1ccc(NC(=O)C2(C)Cc3c(-c4cccc(C(F)(F)F)c4)ccnc3O2)cc1OC (stereo unspecified)	none (no result: JMJD2C inh, ALR inh, M18AAP inhibitor, MIN6 prolif)
O=C(CCN1CCN(c2ccccc2)CC1)NNC(=O)Cc1ccc(Br)cc1	none (no result: JMJD2C inh, ALR inh, M18AAP inhibitor)
COc1ccc(-c2nc(-c3cccnc3)no2)cc1OC	none
COc1ccc(-c2nc(SCC(=O)Nc3nccs3)c(-c3ccc(Cl)cc3)[nH]2)cc1	none
Cc1ccc(SCC(=O)N(C)C2CCS(=O)(=O)C2)cc1 (stereo unspecified)	none
COc1ccc(N2CCN(C(=O)NCc3ccc(OC)c(Cl)c3)CC2)cc1	none
Cc1cc2oc(=O)cc(CN(C)Cc3ccccc3)c2cc1C(C)C	Exocytosis inh 69 | Exocytosis CP01 inactive
CN(C)CCn1c(=N)n(CC(O)c2ccc(Cl)c(Cl)c2)c2ccccc21 (stereo unspecified)	Exocytosis inh 85 | Exocytosis CP01 inactive
CCN1C(=O)c2cccc3c(S(=O)(=O)N4CCCC4C(=O)O)ccc1c23 (stereo unspecified)	Exocytosis inh 60 | Exocytosis CP01 inactive
CCOC(=O)Nc1ccc2c(c1)N(C(=O)CCN(CC)CC)c1ccccc1S2=O (stereo unspecified)	Exocytosis inh 73 | Exocytosis CP01 inactive
CCN(CC)CC(O)Cn1c(C)c(-c2ccccc2)c2cc([N+](=O)[O-])ccc21 (stereo unspecified)	Exocytosis inh 58 | Exocytosis CP01 inactive
CCN(CC)c1ccc(CNc2nc3ccccc3n2C(C)C)cc1	none (no result: ALR inh)
CCC(CC)C(=O)Nc1ccc(Sc2ccc([N+](=O)[O-])cc2)cc1	Exocytosis inh 56 | Exocytosis CP01 inactive
Cc1noc(C)c1S(=O)(=O)N(CC(=O)NCCc1ccccc1)c1ccc(C(C)C)cc1	Exocytosis inh 56 | Exocytosis CP01 inactive
COC(=O)C1=C(C)N(C)C(=NCc2cccc(C(F)(F)F)c2)NC1c1ccc(F)cc1 (stereo unspecified)	none (no result: Exocytosis inh, JMJD2C inh, ALR inh, M18AAP inhibitor, MIN6 prolif)
Cc1ccc(NC(=O)N2CCN(C(=O)c3ccco3)CC2)cc1Cl	none
CCc1ccc(NCc2ccc(OC)c(Cn3ccnc3)c2)cc1	Exocytosis inh 58, ALR inh 81 | Exocytosis CP01 inactive
O=C(CNC(=O)c1ccccc1Cl)Nc1ccncc1	none (no result: ALR inh, M18AAP inhibitor)
COc1cccc(CCNC(=O)CCc2nc(-c3ccccc3F)no2)c1	none (no result: Exocytosis inh, JMJD2C inh, ALR inh, M18AAP inhibitor, MIN6 prolif)
C=CCn1c(C(c2ccccc2)c2ccccc2)n[nH]c1=S	none (no result: ALR inh)
COC(=O)Nc1ccc(S(=O)(=O)Nc2ccc(C(=O)O)cc2)cc1	none (no result: ALR inh)
COc1cc(CN2CCCC(N3CCN(c4ccc(F)cc4)CC3)C2)ccc1F (stereo unspecified)	Exocytosis inh 61 (no result: ALR inh) | Exocytosis CP01 inactive
Cc1ccc(C(=O)N2CCC(Oc3cccnc3)CC2)cc1	none (no result: Exocytosis inh, JMJD2C inh, ALR inh, M18AAP inhibitor, MIN6 prolif)
COc1ccccc1NC(=O)C1(c2ccccc2)CCCC1	Exocytosis inh 85 | Exocytosis CP01 inactive
CCc1csc(N2[C@H](CN(CCOC)S(=O)(=O)c3ccccc3[N+](=O)[O-])[C@H](c3ccccc3)[C@@H]2CO)n1	none (no result: Exocytosis inh, JMJD2C inh, ALR inh, M18AAP inhibitor, MIN6 prolif)
COc1ccc(C(=O)CCc2ccccc2)cc1	none
CCOC(=O)C1CCN(Cc2cc(Cl)c3ccccc3c2O)CC1	Exocytosis inh 78 (no result: ALR inh, SMARCA2 act) | Exocytosis CP01 inactive
CC(=O)NC(c1cccc(F)c1)c1nc(-c2ccccc2C)cs1 (stereo unspecified)	none (no result: JMJD2C inh, ALR inh, M18AAP inhibitor, MIN6 prolif)
CC(C)c1ccc(NC(=O)[C@H](NC(=O)[C@@H]2Cc3ccccc3CN2)c2ccccc2)cc1	Exocytosis inh 59 | Exocytosis CP01 inactive
